High-throughput results from PubChem BioAssay.
JMJD2A Tudor inh – JMJD2A Tudor domain (human) inhibition; O75164; AlphaScreen JMJD2A-Tudor / H3K4me3 peptide binding; Potency, µM (titrated, usually from 114 µM), without a hit: at the top dose activity change, negative = inhibition, hits mostly inhibitors; 390,000 tested, 4.4% active; note: % is set by controls: 0 for no effect and ±100 for the full control effect; nearly all actives have a fitted effect of over 50% in size
BAZ2B block – BAZ2B (human) inhibition; Q9UIF8; AlphaScreen BAZ2B-H3K14Ac peptide displacement; Potency, µM (series often up to 114 µM), for inactives: at the top dose activity change, negative = inhibition, hits mostly inhibitors; 360,000 tested, 4.4% active; note: % is set by controls: 0 for no effect and ±100 for the full control effect; nearly all actives have a fitted effect of over 60% in size
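Compounds, titrated to a top concentration of 110 uM, were incubated 30 min at room temperature with preformed BAZ2B/acetyl-K14 H3 peptide complex (50 nM each). Proximity signal was measured by AlphaScreen after 20 min with beads.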
GLS inhibitor – glutaminase GLS (human) inhibition; GLS enzymatic activity, qHTS titration; Potency, µM (doses to about 45.5 µM), for the others: top-dose activity change, negative = inhibition, usual class: inhibitors; 410,000 tested, 0.21% active; AID 624170; note: % is set by controls: 0 for no effect and ±100 for the full control effect
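Compounds were pin-transferred onto hKGA, after which L-glutamine (1 mM solution) and a detection mix of glutamate oxidase, HRP and Amplex Red were added. Initial and 30 min RT fluorescence reads were collected.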
HP1b chromo inh – HP1-beta chromodomain-methylated histone interaction inhibition; AlphaScreen HP1-beta / biotin-H3K9me3 peptide binding; P83916; Potency, µM (titrated, usually from 114 µM), for inactives: top-dose activity change, negative = inhibition, usual class: inhibitors; 390,000 tested, 0.56% active; note: nearly all actives have a fitted effect of over 70% in size
Target sequence (P83916 whole entry, looked up): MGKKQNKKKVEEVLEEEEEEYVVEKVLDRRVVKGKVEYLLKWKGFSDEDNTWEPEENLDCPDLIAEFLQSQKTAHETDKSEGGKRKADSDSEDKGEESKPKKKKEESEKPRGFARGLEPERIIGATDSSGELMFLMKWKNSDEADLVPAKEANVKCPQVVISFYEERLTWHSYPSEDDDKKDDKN
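Compound inhibition of the preformed complex between 50 nM HP1-beta and 50 nM biotinylated H3K9me3 peptide was read by AlphaScreen. Buffer was PBS pH 7.4 with 0.01% Tween-20. Incubations ran 30 min at room temperature, with 10 ug/mL donor/acceptor beads.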
G9a block – blocks human histone lysine methyltransferase G9a; G9a H3K9 monomethylation, AlphaScreen, 2 h; 350,000 tested, 8.8% active; Q96KQ7; Potency, µM (highest dose often 102 µM), for inactives: top-dose activity, negative = inhibition, actives largely listed as inhibitors; note: % is set by controls: 0 for no effect and ±100 for the full control effect; nearly all actives have a fitted effect of over 75% in size
Target sequence (Q96KQ7 913-1193 limits assumed): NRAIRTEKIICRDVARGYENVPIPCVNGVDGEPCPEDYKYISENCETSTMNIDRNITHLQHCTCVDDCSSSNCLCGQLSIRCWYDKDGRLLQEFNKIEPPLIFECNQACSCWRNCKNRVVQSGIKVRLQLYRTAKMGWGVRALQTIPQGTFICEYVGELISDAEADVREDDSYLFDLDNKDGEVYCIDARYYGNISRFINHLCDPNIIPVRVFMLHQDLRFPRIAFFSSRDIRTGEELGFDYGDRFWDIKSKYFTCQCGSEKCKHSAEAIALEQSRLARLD
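Chemiluminescent proximity detection of H3K9 monomethylation, read after 10 min bead incubation in the dark. Reaction: 20 nM G9a, 500 nM biotin-H3K9 peptide, 20 uM SAM cofactor, 2 h, room temperature, following 15 min enzyme-compound preincubation.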
* = called active by the depositor; ? = inconclusive; / = no result given; ! = not confirmed by another sample; [ ] = dose if it differs, or a comment. Most compounds without a hit are left out; they make up all but 10% or so of the library. Calls come from the whole dose curve; as a rule, active = well fitted curve in the direction sought with a large enough effect; inconclusive = small, poorly fitted or top-dose-only effect, or another doubt; inactive = no such curve, though single readings can be large; an effect the other way counts as inactive or inconclusive. Potency is the fitted concentration of half-maximal effect.

SMILES | JMJD2A Tudor inh | BAZ2B block | GLS inhibitor | HP1b chromo inh | G9a block
COc1cc(/C=N/Nc2nn3cnnc3c3ccccc23)ccc1O | -26% | ? | 46% | 25% | 79µM*
O=C(NNC1CC(=O)N(c2ccccc2)C1=O)c1cccnc1 (stereo not drawn) | 2% | -9% | ? | 56% | 5%
Cc1sc(N/N=C/c2ccco2)nc1-c1ccccc1 | ? | ? | -1% | -20% | ?
CCc1ccc(C(=O)c2cnc3ccc(OC)cc3c2N2CCN(CC)CC2)cc1 | -30% | 50µM* | -4% | 19% | 40µM*
COc1ccc(Cn2nnnc2C(c2cccnc2)N2CCN(c3ccc(O)cc3)CC2)cc1 (stereo not drawn) | ? | -1% | 47% | ? | ?
Cc1cc(C)nc(CCNC(=O)c2cc(COc3ccccc3)on2)n1 | -14% | 2% | -14% | 27% | /
Cc1c(C)n(CC(O)CN2CCCCC2)c2ccccc12 (stereo not drawn) | 1.6µM* | 45µM* | 33% | ? | ?
CCc1cccc(NC(=O)CCS(=O)(=O)c2ccc(Br)cc2)c1 | 11µM* | 32µM* | -14% | 8.9µM* | 28µM*
Cc1ccc2c(c1)cc(C(=O)NCc1ccc(F)cc1)n2C | 2% | -1% | 5% | 45% | 5%[59 µM]
Cc1cc(OC(=O)c2ccc(Cl)cc2Cl)c([N+](=O)[O-])c(=O)[nH]1 | -26% | -28% | 8% | 61% | 79µM*
COC(=O)C1CCN(C2CN(Cc3ccccc3)S(=O)(=O)C2)CC1 (stereo not drawn) | / | / | 0% | / | /
Cc1cc(C)c(C(=O)C(C)OC(=O)c2ccccn2)cc1C (stereo not drawn) | 50µM* | 79µM* | -2% | 9% | ?
Cc1c(CCC(=O)NCCCn2ccnc2)c(=O)oc2c(C)c3occ(C(C)(C)C)c3cc12 | ? | 25µM* | -1% | 5% | /
O=C(CSc1nc2ccccc2c2nc(-c3ccccc3)nn12)Nc1ccc(F)cc1 | -22% | -5% | 1% | 42% | 9%[59 µM]
O=C(/C=C/c1ccco1)Nc1ccc(C(=O)N2CCOCC2)cc1 | -29% | ? | 2% | -13% | ?
CCn1ccnc1CN(C)Cc1cn(-c2ccc(C)cc2)nc1-c1ccc(F)cc1 | ? | 50µM* | -3% | ? | -16%[0.501 µM]
CN(C)Cc1ccccc1Sc1ccc2c(c1)CCCC2 | 0.63µM* | / | 0% | ? | /
O=[N+]([O-])C1=CC=C2C(=NC3(CCCCC3)N2O)C1=NCCO | -16% | 50µM* | 3% | -34% | ?
O=c1/c(=C/c2ccc(O)c([N+](=O)[O-])c2)sc2nc3ccccc3n12 | 45µM* | ? | 0% | ? | ?
Cc1oc2ncn(CC(C)C)c(=O)c2c1C(=O)NCCCN1CCC(C)CC1 | -17% | 12%[57.1 µM] | -6% | 17% | -30%[59 µM]
CCCSc1n[nH]c(NC(C)=O)n1 | -19% | -5% | 7% | 21% | ?
Cc1nn(Cc2ccccc2)c(C)c1N | ? | -35% | 2% | -4% | -8%
S=C(NCCCN1CCOCC1)NCCCN1CCOCC1 | 7%[57.1 µM] | 7% | 12% | ? | 8.9µM*
CC1(C(=O)NCc2cccc3ccccc23)CCN1Cc1cccc2c1OCO2 (stereo not drawn) | / | / | 8% | / | /
CN(C)C(=O)c1cccc(COc2ccc(N3C(N)=NC(N)=NC3(C)C)cc2Cl)c1 | / | / | 4% | / | /
Cn1c(=O)[nH]c(=O)c2c1nc(SCC(O)CO)n2CCCc1ccccc1 (stereo not drawn) | -4% | -28% | -5% | 68% | -4%
O=C(O)c1cc(-c2ccccc2)c(N2CCOCC2)s1 | -14% | -4% | 34% | 63% | 79µM*
Cc1cccc(-n2c(CCc3ccccc3)nnc2SCC(=O)c2ccccc2)c1 | ? | -13% | 1% | 22% | 1.8µM*
